Values joined by “and” are separate entries in the source; they are usually repeats but may differ in a detail not shown here. Identical values can stand only once. Screen size: about 5,500 compounds; about 2,000 (36%) were called active. Inconclusive results (about 18%) are left out. Cut-off read from the data, not from the text of the source: active = normalized growth mostly below about 0.91 (no sharp cut-off); inconclusive = no clear call, values can overlap the other calls; inactive = mostly above about 0.92. Some of the results follow.
Assay: chemical genetic growth profiling, strain panel (AID 1159580);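 note: tested at 20 µM; growth read once vehicle control cultures reached saturation at 30 °C; 1 = growth at the plate median or of vehicle wells; lower values mean less growth of the strain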
Settings: S. cerevisiae deletion strains, growth OD

Measured: normalized growth

CO[C@]12C[C@@H](COC(=O)c3cncc(Br)c3)CN(C)[C@@H]1Cc1cn(C)c3cccc2c13
inactive: locus YAL013W, strain DEP1, active compounds read low 1.01 | locus YAL021C, strain ccr4, active compounds read low 0.973 | locus YAL026C, strain drs2, active compounds read low 1 | locus YAL030W, strain snc1, active compounds read low 1 | locus YBL061C, strain skt5, active compounds read low 0.996 | locus YBR009C, strain hhf1, active compounds read low 0.991 | locus YBR021W, strain FUR4, active compounds read low 0.913 | locus YBR023C, strain chs3, active compounds read low 0.979 | locus YBR171W, strain sec66, active compounds read low 0.983 | locus YBR229C, strain ROT2, active compounds read low 1 | locus YBR231C, strain swc5, active compounds read low 0.951 | locus YBR279W, strain paf1, active compounds read low 0.998 | locus YCL011C, strain gbp2, active compounds read low 0.983 | locus YCL016C, strain dcc1, active compounds read low 0.998 | locus YCL029C, strain bik1, active compounds read low 1.02 | locus YCL069W, strain vba3, active compounds read low 0.998 | locus YCR088W, strain abp1, active compounds read low 1 | locus YDL005C, strain med2, active compounds read low 0.979 | locus YDL035C, strain GPR1, active compounds read low 0.99 | locus YDL040C, strain nat1, active compounds read low 0.995 | locus YDL074C, strain BRE1, active compounds read low 0.978 | locus YDL101C, strain DUN1, active compounds read low 1.01 | locus YDL134C, strain PPH21, active compounds read low 0.995 | locus YDL185W, strain tfp1, active compounds read low 1 | locus YDL192W, strain arf1, active compounds read low 1.01 | locus YDR001C, strain nth1, active compounds read low 0.994 | locus YDR069C, strain doa4, active compounds read low 0.966 | locus YDR101C, strain arx1, active compounds read low 1 | locus YDR137W, strain rgp1, active compounds read low 1.12 | locus YDR150W, strain NUM1, active compounds read low 0.999 | locus YDR159W, strain sac3, active compounds read low 1.01 | locus YDR162C, strain NBP2, active compounds read low 1 | locus YDR195W, strain ref2 0.943 | locus YDR297W, strain sur2, active compounds read low 0.987 | locus YDR318W, strain mcm21, active compounds read low 1 | locus YDR334W, strain swr1, active compounds read low 1 | locus YDR335W, strain msn5, active compounds read low 0.986 | locus YDR388W, active compounds read low 1 | locus YDR392W, strain spt3, active compounds read low 0.93 | locus YDR502C, strain sam2, active compounds read low 1 | locus YEL003W, strain gim4, active compounds read low 0.988 | locus YEL037C, strain rad23, active compounds read low 0.995 | locus YEL061C, strain CIN8 (second series), active compounds read low 0.987 | locus YEL061C, strain CIN8, active compounds read low 0.997 | locus YER015W, strain faa2, active compounds read low 0.996 | locus YER016W, strain bim1, active compounds read low 1 | locus YER110C, active compounds read low 1.01 | locus YER111C, strain swi4, active compounds read low 1.01 | locus YER155C, strain BEM2 (second series), active compounds read low 0.912 | locus YER155C, strain BEM2, active compounds read low 0.998 | locus YER167W, strain BCK2, active compounds read low 1 | locus YFR010W, strain ubp6, active compounds read low 0.99 | locus YGL078C, strain dbp3, active compounds read low 1 | locus YGL086W, strain mad1, active compounds read low 1 | locus YGL167C, strain pmr1, active compounds read low 0.996 | locus YGL173C, strain kem1, active compounds read low 0.989 | locus YGL227W, strain vid30, active compounds read low 0.994 | locus YGL240W, strain doc1, active compounds read low 0.95 | locus YGL248W, strain PDE1, active compounds read low 1.01 | locus YGL253W, strain hxk2, active compounds read low 0.998 | locus YGR078C, strain PAC10, active compounds read low 0.974 | locus YGR135W, strain pre9, active compounds read low 0.993 | locus YGR229C, strain SMI1, active compounds read low 1 | locus YGR252W, strain gcn5, active compounds read low 0.869 | locus YHR013C, strain ard1, active compounds read low 1.02 | locus YHR027C, strain rpn1, active compounds read low 0.988 | locus YHR030C, strain SLT2, active compounds read low 1.01 and 0.979 | locus YHR079C, strain IRE1 (second series), active compounds read low 1.01 | locus YHR079C, strain IRE1, active compounds read low 0.957 | locus YHR094C, strain hxt1, active compounds read low 1 | locus YHR129C, strain ARP1, active compounds read low 1.02 | locus YHR142W, strain chs7, active compounds read low 1.01 | locus YHR200W, strain rpn10, active compounds read low 1 | locus YIL066C, strain RNR3, active compounds read low 1 | locus YIL073C, strain SPO22, active compounds read low 1 | locus YIL125W, strain kgd1, active compounds read low 1.01 | locus YIR030C, strain dcg1, active compounds read low 1.01 | locus YJL092W, strain hpr5, active compounds read low 1 | locus YJL095W, strain BCK1 (second series), active compounds read low 1 | locus YJL095W, strain BCK1, active compounds read low 0.996 and 0.967 | locus YJL115W, strain asf1, active compounds read low 0.991 | locus YJL129C, strain trk1, active compounds read low 0.982 | locus YJL134W, strain LCB3, active compounds read low 1 | locus YJL154C, strain vps35, active compounds read low 0.981 | locus YJL164C, strain tpk1, active compounds read low 0.997 | locus YJL166W, strain qcr8, active compounds read low 0.972 | locus YJL168C, strain set2, active compounds read low 1 | locus YJL187C, strain SWE1 (second series), active compounds read low 1.01 | locus YJL187C, strain SWE1, active compounds read low 0.996 | locus YJR043C, strain POL32, active compounds read low 1.01 | locus YJR066W, strain TOR1, active compounds read low 0.897

Source: PubChem BioAssay AID1159580 (chemical genetic matrix, 2015)
